# aSyn UTR inh: 5' untranslated region of α-synuclein, MLPCN primary screen; 300,000 tested, 0.82% active; inhibition, % (tested at 7.5 µM); alpha-synuclein 5'UTR reporter, inhibitor activity; in the data active means inhibition above about 60%;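 further: H4 neuroglioblastoma cells stably carrying SNCA 5'UTR luciferase fusion; 0% = DMSO wells and 100% = positive control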
# KLF5 inh: kruppel-like factor 5 inhibition. inhibition, % at 5 µM. 290,000 tested, 0.23% active. DLD-1 KLF5 promoter-luciferase reporter, luminescence. AID 1700;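 active means inhibition above a per-plate limit of that plate's mean compound inhibition plus 3 SD, cut at about 60% in these data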;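 further: 0% = DMSO wells and 100% = LY294002 at 200 µM; higher means less KLF5 promoter-driven luciferase light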
# Ba/F3 V617F tox: lowers viability of Ba/F3 cells expressing EpoR and JAK2V617F | ATP luminescence | inhibition, % at 5.6 µM | 220,000 tested, 1.1% active | AID 1446;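 active means inhibition above the campaign mean plus 3 SD over all tested compounds, cut at about 24% in these data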;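 further: cytokine-independent growth of Ba/F3 cells driven by EpoR plus mutant JAK2; 0% = DMSO-treated cells and 100% = JAK inhibitor I control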
# IEC-6 cytotox: IEC-6 cytotoxicity, counter-screen for KLF5 inhibitors; luminescence viability; inhibition, % at 5 µM; 290,000 tested, 0.78% active; in the data active means inhibition above about 22%;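 further: 0% = plate median of test compound wells and 100% = cytotoxic reference compound wells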
# BaF3 parental: parental Ba/F3 viability inhibition as JAK2V617F counter-screen; 220,000 tested, 1.1% active; inhibition, % at 5.6 µM; CellTiter-Glo ATP luminescence;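 active means inhibition above a per-campaign cutoff, the mean inhibition of all tested compounds plus 3 SD, cut at about 27% in these data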;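 further: 0% = DMSO wells and 100% = JAK Inhibitor I control wells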
# APP transl inh: APP translation inhibition. SH-SY5Y APP 5'UTR-luciferase reporter, luminescence. inhibition, % at 2 µM. 190,000 tested, 0.82% active;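 active means inhibition above a set limit, derived from the sample mean plus 3 SD, cut at about 45% in these data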
# * = called active by the depositor; . = no result given. Compounds with a hit are over-represented: about 2.2% of the library has one in this group of screens.
SMILES,aSyn UTR inh,KLF5 inh,Ba/F3 V617F tox,IEC-6 cytotox,BaF3 parental,APP transl inh
S=c1nc[nH]c2c1ncn2C1CCCO1 (centres undefined),2,8,63*,78*,44*,.
Cc1ccc(S(=O)(=O)NCc2ccc(C(=O)NC3CCCCC3)cc2)cc1,8,-17,.,-5,.,.
CCOC(=O)c1ccc2c(c1)[n+](CC)c(C)n2-c1ccccc1,-4,-17,38*,-6,76*,17
O=C(/C=C/c1ccccc1)NNC(=O)c1cccs1,-55,2,24*,-3,41*,-3
COc1cccc(/C=N/Nc2ncnc(Cl)c2N)c1O,89*,-30,8,-1,11,78*
O=C(/C=C/c1cccc(OCc2ccccc2)c1)c1cccnc1,4,-8,-3,4,2,87*
NNC(=O)c1cc2c(s1)CCCCCC2,2,-2,-3,7,5,70*
CCOC(=O)CCCNC(=O)CN1C(=O)NC(c2ccccc2)(c2ccccc2)C1=O,18,11,.,-2,.,.
CS(=O)(=O)c1ncc(Cl)c(C(=O)Nc2ccc(N3CCOCC3)cc2)n1,-24,-22,8,-2,3,44
Cc1nn(CCCC(=O)NCCc2ccc(Cl)cc2)c(=O)c2nn(-c3ccccc3)c(C)c12,24,-19,.,-9,.,.
NC(=O)c1cc(NC(=O)CCNS(=O)(=O)c2cccc(C(F)(F)F)c2)cc(C(N)=O)c1,-14,-11,.,-2,.,.
O=C1C(Cl)=C(Nc2ccccc2)C(=O)c2ccccc21,-190,-20,-2,-3,4,96*
COc1ccc2[nH]c(CN3CCC(n4nccc4NC(=O)C4CC4)CC3)c(C)c2c1,-5,-11,.,-2,.,.
Nc1c(S(=O)(=O)c2cccc(Cl)c2)c2nc3ccccc3nc2n1/N=C/c1ccc(O)c(O)c1,89*,23,1,4,6,2
COc1cc(NC(C)CCCN)c2ncccc2c1 (centres undefined),3,.,.,.,.,.
CC(C)(C)c1ccc(C(=O)NCC(=O)N2CCCCCC2)cc1,-31,-41,.,-1,.,.
COc1ccc(/C(C)=N/NC(=O)c2ccc(NS(=O)(=O)c3cccs3)cc2)cc1,-3,-16,0,1,1,.
CC(=O)Nc1ccc(S(=O)(=O)N(Cc2ccccc2)C(C)C)cc1,1,15,32*,-4,50*,-3
O=C(CC(Nc1ccccc1)c1ccccc1)C1CC1 (centres undefined),-3,5,1,6,2,.
CCOC(=O)CNC(=O)COc1coc(CN2CCN(c3ccccc3F)CC2)cc1=O,11,0,.,-6,.,.
CN(C(=O)c1ccccc1-c1ccccc1C(=O)O)c1ccccc1,-8,-14,.,2,.,.
COc1cc(C(=O)N(c2ccc(C)c(C)c2)C2C=CS(=O)(=O)C2)cc(OC)c1OC (centres undefined),21,-33,-1,3,-1,-20
Cc1cc(C[n+]2ccccc2)c2nsnc2c1,3,-33,59*,2,59*,10
CCOc1ccccc1-n1nnnc1SCC(=O)Nc1cc(C)on1,-11,2,-5,4,39*,-6
Cc1ccccc1/C=C/c1cc[n+](C)cc1,-37,-5,50*,4,58*,10
SMILES,aSyn UTR inh,KLF5 inh,Ba/F3 V617F tox,IEC-6 cytotox,BaF3 parental,APP transl inh
O=C(N/N=C/c1sc2ccccc2c1O)c1cccc2ccccc12,92*,-10,-4,7,6,48*
CCN1CCCC1CNC(=O)c1cc(COc2ccc(C)c(C)c2)on1 (centres undefined),-63,-49,.,-8,.,.
O=C1N=C2N(CCN3CCCCC3)c3ccccc3N2/C1=C\c1ccc([N+](=O)[O-])o1,.,-18,-2,-5,1,96*
O=C(CSc1nnc(-c2cccc(F)c2)o1)N1CCCC1,-53,-43,.,-2,.,.
Cc1c(C(=O)N2CCNCC2)oc2ccccc12,13,-29,.,-4,.,.
CCCC[n+]1ccn(C2=C([O-])c3ccccc3C(=O)/C2=N\S(=O)(=O)c2ccc(Cl)cc2)c1,66*,-34,5,5,-1,.
O=C(CCn1c(=O)c2cccn2c2ccccc21)Nc1ccc(F)cc1,-16,-28,.,9,.,.
Cc1ccc(S(=O)(=O)N2CCCOC2CNC(=O)C(=O)NC2CCCC2)cc1 (centres undefined),-6,-10,.,-6,.,.
Cc1ccc(CNC(=O)N2CCN(S(=O)(=O)c3ccccc3)CC2)cc1,6,-18,.,-5,.,.
Cc1cccc(NC(=O)CSc2cc(C)c(C#N)c3nc4ccccc4n23)c1,-2,-19,-1,-9,-7,.
O=C(NCCC1CCCCN1S(=O)(=O)c1ccc(F)cc1)C(=O)NCCN1CCOCC1 (centres undefined),-7,.,.,.,.,.
CCOc1ccc(NC(C(=O)Nc2cccc(C(C)=O)c2)c2ccccc2)cc1 (centres undefined),0,11,51*,6,54*,5
COc1ccccc1CCNC(=O)CCn1c(=O)c2cccn2c2ccc(F)cc21,4,-11,.,-3,.,.
CC(C)(C)c1ccc(CSc2nnc(-c3ccccn3)n2Cc2ccco2)cc1,9,-30,-1,-2,6,-10
O=C(Nc1nccs1)C1CC(=O)N(CCc2ccc(F)cc2)C1 (centres undefined),-4,7,.,-3,.,.
O=C(NCc1cccnc1)NC1(C(F)(F)F)Oc2ccc(Cl)cc2O1 (centres undefined),-30,-14,52*,2,39*,22
Cc1cc(N2CCN(c3nc(-c4ccc([N+](=O)[O-])cc4)cs3)CC2)c2ccccc2n1,66*,-26,-3,-7,0,29
NC(=O)c1ccccc1NC(=O)CCc1ccccc1,-113,-63,-5,-4,0,-4
Cc1ccc(-c2c[n+](Cc3ccc(Cl)c(Cl)c3)c3n2CCC3)cc1,20,-14,78*,0,73*,-9
CN1/C(=C\C=N\NC(=O)c2cccnc2)C(C)(C)c2ccccc21,-3,-6,38*,1,43*,19
O=C(COC(=O)c1ccc([N+](=O)[O-])cc1Cl)Nc1cccnc1Cl,8,.,.,.,.,.
COc1ccc(CC(=O)Nc2cccc(-c3cn4ccccc4n3)c2)cc1,-20,-15,-2,-2,4,0
FC(F)Sc1ccc(-n2cc(-c3ccc(Cl)cc3)[n+]3c2CCC3)cc1,10,6,25*,2,36*,4
Cc1sc2ncnc(NCc3ccccc3)c2c1C,44,5,13,9,35*,-5

# Screens from PubChem BioAssay.
